# Laboratory results from paper PMC11006913.
# Changes are numbered by the printed parent chain.
# Assays:
# Test in all cases: PBM; 200 nM protein, PBS
# Details in all cases: dsDNA, one strand shown
# [1] = molecular target: HOXC9 (Homo sapiens, UniProt P31274 178-260, K195R)
# [2] = molecular target: HOXA7 (Homo sapiens, UniProt P31268 116-202)
# [3] = molecular target: HOXC10 (Homo sapiens, UniProt Q9NYD6 254-340)
# [4] = molecular target: HOXB6 (Homo sapiens, UniProt P17509 132-218, K202E)
# [5] = molecular target: HOXB9 (Homo sapiens, UniProt P17482 171-250)
# [6] = molecular target: HOXC9 (Homo sapiens, UniProt P31274 178-260)
# [7] = molecular target: HOXD13 (Homo sapiens, UniProt P35453 263-343, T313R)
# [8] = molecular target: HOXC9 (Homo sapiens, UniProt P31274 178-260, R193K)
# [9] = molecular target: HOXD13 (Homo sapiens, UniProt P35453 263-343)
# [10] = molecular target: HOXC10 (Homo sapiens, UniProt Q9NYD6 254-340, K271E)
# [11] = molecular target: HOXD13 (Homo sapiens, UniProt P35453 263-343, T313A)
# [12] = molecular target: HOXB9 (Homo sapiens, UniProt P17482 171-250, R186Q)
# [13] = molecular target: HOXC9 (Homo sapiens, UniProt P31274 178-260, R222W)
# [14] = molecular target: HOXA7 (Homo sapiens, UniProt P31268 116-202, W177C)
# [15] = molecular target: HOXB6 (Homo sapiens, UniProt P17509 132-218)
# [16] = molecular target: T1, PAX4 (Homo sapiens, UniProt O43316 9-242, F177Y)
# T1 sequence: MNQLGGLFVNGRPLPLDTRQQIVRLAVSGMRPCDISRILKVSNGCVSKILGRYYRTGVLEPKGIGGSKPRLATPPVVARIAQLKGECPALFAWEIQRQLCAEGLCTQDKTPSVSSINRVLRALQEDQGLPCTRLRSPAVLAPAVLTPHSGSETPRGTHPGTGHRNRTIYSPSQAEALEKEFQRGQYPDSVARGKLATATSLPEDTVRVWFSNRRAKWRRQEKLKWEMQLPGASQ
# [17] = molecular target: T2, PAX4 (Homo sapiens, UniProt O43316 9-242, R200K)
# T2 sequence: T1 sequence with Y169F, R192K
# [18] = molecular target: HESX1 (Homo sapiens, UniProt Q9UBX0 95-180, R109Q)
# Sequence of HESX1 (Q9UBX0 95-180 R109Q): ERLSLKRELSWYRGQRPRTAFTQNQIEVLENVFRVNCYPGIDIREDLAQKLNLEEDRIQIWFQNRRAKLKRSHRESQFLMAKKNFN
# Sequence of HOXB6 (Homo sapiens, UniProt P17509 132-218) (P17509 132-218): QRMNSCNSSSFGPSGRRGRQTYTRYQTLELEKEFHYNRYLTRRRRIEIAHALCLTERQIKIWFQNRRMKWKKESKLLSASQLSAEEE
# Sequence of HOXA7 (Homo sapiens, UniProt P31268 116-202, W177C) (P31268 116-202 W177C): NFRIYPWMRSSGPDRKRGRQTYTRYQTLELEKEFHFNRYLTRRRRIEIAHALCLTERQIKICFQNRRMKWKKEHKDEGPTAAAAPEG
# Sequence of HOXA7 (Homo sapiens, UniProt P31268 116-202) (P31268 116-202): as the sequence (P31268 116-202 W177C) above, with C62W counted along it
# Sequence of HOXB6 (Homo sapiens, UniProt P17509 132-218, K202E) (P17509 132-218 K202E): as the sequence (P17509 132-218) above, with K71E counted along it
# Sequence of HOXD13 (Homo sapiens, UniProt P35453 263-343) (P35453 263-343): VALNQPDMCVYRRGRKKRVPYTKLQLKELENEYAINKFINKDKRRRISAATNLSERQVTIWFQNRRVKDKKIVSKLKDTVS
# Sequence of HOXC9 (Homo sapiens, UniProt P31274 178-260, R193K) (P31274 178-260 R193K): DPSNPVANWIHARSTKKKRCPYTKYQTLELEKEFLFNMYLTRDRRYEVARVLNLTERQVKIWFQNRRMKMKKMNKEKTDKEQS
# Sequence of HOXC9 (Homo sapiens, UniProt P31274 178-260, R222W) (P31274 178-260 R222W): as the sequence (P31274 178-260 R193K) above, with K16R, R45W counted along it
# Sequence of HOXC9 (Homo sapiens, UniProt P31274 178-260, K195R) (P31274 178-260 K195R): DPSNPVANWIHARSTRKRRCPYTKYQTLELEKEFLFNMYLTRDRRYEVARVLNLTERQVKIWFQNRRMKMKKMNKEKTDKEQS
# Sequence of HOXD13 (Homo sapiens, UniProt P35453 263-343, T313R) (P35453 263-343 T313R): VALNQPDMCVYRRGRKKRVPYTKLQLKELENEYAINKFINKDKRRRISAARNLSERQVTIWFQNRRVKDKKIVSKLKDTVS
# Sequence of HOXD13 (Homo sapiens, UniProt P35453 263-343, T313A) (P35453 263-343 T313A): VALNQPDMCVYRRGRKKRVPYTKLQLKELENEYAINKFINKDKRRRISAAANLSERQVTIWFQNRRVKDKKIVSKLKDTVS
# Sequence of HOXC9 (Homo sapiens, UniProt P31274 178-260) (P31274 178-260): as the sequence (P31274 178-260 R193K) above, with K16R counted along it
# Sequence of HOXB9 (Homo sapiens, UniProt P17482 171-250, R186Q) (P17482 171-250 R186Q): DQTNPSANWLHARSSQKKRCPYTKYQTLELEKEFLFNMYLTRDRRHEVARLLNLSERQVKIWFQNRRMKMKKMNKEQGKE
# Sequence of HOXC10 (Homo sapiens, UniProt Q9NYD6 254-340) (Q9NYD6 254-340): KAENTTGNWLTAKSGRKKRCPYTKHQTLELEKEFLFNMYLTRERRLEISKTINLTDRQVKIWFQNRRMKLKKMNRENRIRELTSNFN
# Sequence of HOXB9 (Homo sapiens, UniProt P17482 171-250) (P17482 171-250): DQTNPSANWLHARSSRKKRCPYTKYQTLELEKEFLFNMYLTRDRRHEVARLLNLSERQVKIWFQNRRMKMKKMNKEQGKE
# Sequence of HOXC10 (Homo sapiens, UniProt Q9NYD6 254-340, K271E) (Q9NYD6 254-340 K271E): as the sequence (Q9NYD6 254-340) above, with K18E counted along it
sequence,measurement,setting,value
CCCATTAA,binding signal,[1],"12.9 upbm affinity estimate (log intensity, higher = more binding, comparable within an allelic series)"
same,binding signal,[2],"11.8 upbm affinity estimate (log intensity, higher = more binding, comparable within an allelic series)"
same,binding signal,[3],"12.2 upbm affinity estimate (log intensity, higher = more binding, comparable within an allelic series)"
same,binding signal,[4],"9.99 upbm affinity estimate (log intensity, higher = more binding, comparable within an allelic series)"
same,binding signal,[5],"12.2 upbm affinity estimate (log intensity, higher = more binding, comparable within an allelic series)"
same,binding signal,[6],"12.9 upbm affinity estimate (log intensity, higher = more binding, comparable within an allelic series)"
same,binding signal,[7],"10.6 upbm affinity estimate (log intensity, higher = more binding, comparable within an allelic series)"
same,binding signal,[8],"12.9 upbm affinity estimate (log intensity, higher = more binding, comparable within an allelic series)"
same,binding signal,[9],"11.8 upbm affinity estimate (log intensity, higher = more binding, comparable within an allelic series)"
same,binding signal,[10],"12.2 upbm affinity estimate (log intensity, higher = more binding, comparable within an allelic series)"
same,binding signal,[11],"11.5 upbm affinity estimate (log intensity, higher = more binding, comparable within an allelic series)"
same,binding signal,[12],"12 upbm affinity estimate (log intensity, higher = more binding, comparable within an allelic series)"
same,binding signal,[13],"10.9 upbm affinity estimate (log intensity, higher = more binding, comparable within an allelic series)"
same,binding signal,[14],"8.83 upbm affinity estimate (log intensity, higher = more binding, comparable within an allelic series)"
same,binding signal,[15],"12.3 upbm affinity estimate (log intensity, higher = more binding, comparable within an allelic series)"
ATCGATTA,binding signal,[16],"11 upbm affinity estimate (log intensity, higher = more binding, comparable within an allelic series)"
CCGCCTAG,binding signal,[5],"8.41 upbm affinity estimate (log intensity, higher = more binding, comparable within an allelic series)"
same,binding signal,[12],"8.38 upbm affinity estimate (log intensity, higher = more binding, comparable within an allelic series)"
CTTAATGA,binding signal,[2],"11.3 upbm affinity estimate (log intensity, higher = more binding, comparable within an allelic series)"
same,binding signal,[4],"9.94 upbm affinity estimate (log intensity, higher = more binding, comparable within an allelic series)"
same,binding signal,[14],"8.84 upbm affinity estimate (log intensity, higher = more binding, comparable within an allelic series)"
same,binding signal,[15],"11.6 upbm affinity estimate (log intensity, higher = more binding, comparable within an allelic series)"
AGGGGGGG,binding signal,[1],"9.2 upbm affinity estimate (log intensity, higher = more binding, comparable within an allelic series)"
same,binding signal,[17],"9.12 upbm affinity estimate (log intensity, higher = more binding, comparable within an allelic series)"
same,binding signal,[6],"9.24 upbm affinity estimate (log intensity, higher = more binding, comparable within an allelic series)"
same,binding signal,[8],"9.31 upbm affinity estimate (log intensity, higher = more binding, comparable within an allelic series)"
same,binding signal,[16],"9.09 upbm affinity estimate (log intensity, higher = more binding, comparable within an allelic series)"
same,binding signal,[13],"9.11 upbm affinity estimate (log intensity, higher = more binding, comparable within an allelic series)"
CGGGGGTC,binding signal,[1],"9.59 upbm affinity estimate (log intensity, higher = more binding, comparable within an allelic series)"
same,binding signal,[4],"8.98 upbm affinity estimate (log intensity, higher = more binding, comparable within an allelic series)"
same,binding signal,[6],"9.65 upbm affinity estimate (log intensity, higher = more binding, comparable within an allelic series)"
same,binding signal,[8],"9.62 upbm affinity estimate (log intensity, higher = more binding, comparable within an allelic series)"
same,binding signal,[13],"9.59 upbm affinity estimate (log intensity, higher = more binding, comparable within an allelic series)"
same,binding signal,[15],"9.04 upbm affinity estimate (log intensity, higher = more binding, comparable within an allelic series)"
CCTACCGC,binding signal,[1],"9.66 upbm affinity estimate (log intensity, higher = more binding, comparable within an allelic series)"
same,binding signal,[6],"9.63 upbm affinity estimate (log intensity, higher = more binding, comparable within an allelic series)"
same,binding signal,[8],"9.56 upbm affinity estimate (log intensity, higher = more binding, comparable within an allelic series)"
same,binding signal,[13],"9.71 upbm affinity estimate (log intensity, higher = more binding, comparable within an allelic series)"
CGGCAGAG,binding signal,[2],"8.53 upbm affinity estimate (log intensity, higher = more binding, comparable within an allelic series)"
same,binding signal,[14],"8.39 upbm affinity estimate (log intensity, higher = more binding, comparable within an allelic series)"
ATTTGAAC,binding signal,[1],"10.9 upbm affinity estimate (log intensity, higher = more binding, comparable within an allelic series)"
same,binding signal,[6],"10.8 upbm affinity estimate (log intensity, higher = more binding, comparable within an allelic series)"
same,binding signal,[8],"11 upbm affinity estimate (log intensity, higher = more binding, comparable within an allelic series)"
CTGGCGGC,binding signal,[2],"8.57 upbm affinity estimate (log intensity, higher = more binding, comparable within an allelic series)"
same,binding signal,[7],"9.52 upbm affinity estimate (log intensity, higher = more binding, comparable within an allelic series)"
same,binding signal,[9],"9.59 upbm affinity estimate (log intensity, higher = more binding, comparable within an allelic series)"
same,binding signal,[11],"9.5 upbm affinity estimate (log intensity, higher = more binding, comparable within an allelic series)"
same,binding signal,[14],"8.35 upbm affinity estimate (log intensity, higher = more binding, comparable within an allelic series)"
CGCCGAAG,binding signal,[1],"9.52 upbm affinity estimate (log intensity, higher = more binding, comparable within an allelic series)"
same,binding signal,[4],"9.07 upbm affinity estimate (log intensity, higher = more binding, comparable within an allelic series)"
same,binding signal,[6],"9.6 upbm affinity estimate (log intensity, higher = more binding, comparable within an allelic series)"
same,binding signal,[8],"9.42 upbm affinity estimate (log intensity, higher = more binding, comparable within an allelic series)"
same,binding signal,[13],"9.77 upbm affinity estimate (log intensity, higher = more binding, comparable within an allelic series)"
same,binding signal,[15],"9.15 upbm affinity estimate (log intensity, higher = more binding, comparable within an allelic series)"
TAATGACA,binding signal,[2],"11.2 upbm affinity estimate (log intensity, higher = more binding, comparable within an allelic series)"
same,binding signal,[4],"10 upbm affinity estimate (log intensity, higher = more binding, comparable within an allelic series)"
same,binding signal,[14],"8.98 upbm affinity estimate (log intensity, higher = more binding, comparable within an allelic series)"
same,binding signal,[15],"11.7 upbm affinity estimate (log intensity, higher = more binding, comparable within an allelic series)"
CCGGACCA,binding signal,[1],"9.48 upbm affinity estimate (log intensity, higher = more binding, comparable within an allelic series)"
same,binding signal,[4],"9.06 upbm affinity estimate (log intensity, higher = more binding, comparable within an allelic series)"
same,binding signal,[6],"9.57 upbm affinity estimate (log intensity, higher = more binding, comparable within an allelic series)"
same,binding signal,[8],"9.51 upbm affinity estimate (log intensity, higher = more binding, comparable within an allelic series)"
same,binding signal,[13],"9.77 upbm affinity estimate (log intensity, higher = more binding, comparable within an allelic series)"
same,binding signal,[15],"8.79 upbm affinity estimate (log intensity, higher = more binding, comparable within an allelic series)"
ACCGTGGG,binding signal,[2],"8.39 upbm affinity estimate (log intensity, higher = more binding, comparable within an allelic series)"
same,binding signal,[3],"10.1 upbm affinity estimate (log intensity, higher = more binding, comparable within an allelic series)"
same,binding signal,[10],"10 upbm affinity estimate (log intensity, higher = more binding, comparable within an allelic series)"
same,binding signal,[14],"8.44 upbm affinity estimate (log intensity, higher = more binding, comparable within an allelic series)"
TAATGATA,binding signal,[4],"10 upbm affinity estimate (log intensity, higher = more binding, comparable within an allelic series)"
CAGACCCC,binding signal,[2],"8.69 upbm affinity estimate (log intensity, higher = more binding, comparable within an allelic series)"
same,binding signal,[14],"8.53 upbm affinity estimate (log intensity, higher = more binding, comparable within an allelic series)"
ATTAATCA,binding signal,[17],"11.6 upbm affinity estimate (log intensity, higher = more binding, comparable within an allelic series)"
same,binding signal,[4],"9.98 upbm affinity estimate (log intensity, higher = more binding, comparable within an allelic series)"
same,binding signal,[16],"11 upbm affinity estimate (log intensity, higher = more binding, comparable within an allelic series)"
same,binding signal,[18],"8.96 upbm affinity estimate (log intensity, higher = more binding, comparable within an allelic series)"
CGGGCTTC,binding signal,[17],"9.13 upbm affinity estimate (log intensity, higher = more binding, comparable within an allelic series)"
same,binding signal,[16],"9.09 upbm affinity estimate (log intensity, higher = more binding, comparable within an allelic series)"
TCCCAGGA,binding signal,[1],"9.51 upbm affinity estimate (log intensity, higher = more binding, comparable within an allelic series)"
same,binding signal,[6],"9.58 upbm affinity estimate (log intensity, higher = more binding, comparable within an allelic series)"
same,binding signal,[8],"9.57 upbm affinity estimate (log intensity, higher = more binding, comparable within an allelic series)"
same,binding signal,[13],"9.72 upbm affinity estimate (log intensity, higher = more binding, comparable within an allelic series)"
CGAGGCAC,binding signal,[1],"9.69 upbm affinity estimate (log intensity, higher = more binding, comparable within an allelic series)"
same,binding signal,[6],"9.79 upbm affinity estimate (log intensity, higher = more binding, comparable within an allelic series)"
same,binding signal,[7],"9.57 upbm affinity estimate (log intensity, higher = more binding, comparable within an allelic series)"
same,binding signal,[8],"9.72 upbm affinity estimate (log intensity, higher = more binding, comparable within an allelic series)"
same,binding signal,[9],"9.71 upbm affinity estimate (log intensity, higher = more binding, comparable within an allelic series)"
same,binding signal,[11],"9.78 upbm affinity estimate (log intensity, higher = more binding, comparable within an allelic series)"
same,binding signal,[13],"9.7 upbm affinity estimate (log intensity, higher = more binding, comparable within an allelic series)"
